Compound activity: PubChem BioAssay, Sanford-Burnham Center for Chemical Genomics
CYP2C9 inh: human CYP2C9 inhibition; CYP2C9 Supersomes, luciferin-H conversion, luminescence; inhibition, % at 5 µM; 96,000 compounds, 20% hits; AID 777;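 active means blocking of liver enzyme CYP2C9 beyond about 50% at 5 µM, limit read from the data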
CYP2C19 inhib: human CYP2C19 inhibition; inhibition, % at 5 µM; 96,000 compounds, 21% hits; P33261; CYP2C19 Supersomes, luciferin-H EGE luminescence, 30 min;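 active means CYP2C19 inhibition above a set limit at 5 µM in the primary screen, cut at about 50% in these data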
Target sequence (P33261 whole entry, looked up): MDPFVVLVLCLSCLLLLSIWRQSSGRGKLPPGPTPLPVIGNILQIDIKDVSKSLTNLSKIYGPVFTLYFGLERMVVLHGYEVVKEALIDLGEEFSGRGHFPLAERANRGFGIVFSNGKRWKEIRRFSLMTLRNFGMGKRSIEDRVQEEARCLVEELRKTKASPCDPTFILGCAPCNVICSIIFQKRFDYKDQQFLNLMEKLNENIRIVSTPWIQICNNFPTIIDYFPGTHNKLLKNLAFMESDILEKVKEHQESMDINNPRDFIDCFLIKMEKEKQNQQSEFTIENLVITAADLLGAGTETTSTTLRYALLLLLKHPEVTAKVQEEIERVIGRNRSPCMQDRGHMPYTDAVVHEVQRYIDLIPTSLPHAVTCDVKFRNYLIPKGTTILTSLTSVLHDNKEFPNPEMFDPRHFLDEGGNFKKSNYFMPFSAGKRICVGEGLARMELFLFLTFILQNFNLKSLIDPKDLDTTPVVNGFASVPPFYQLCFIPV
CYP2C9 activ: CYP2C9 (human) activation; P11712; activation factor at 5 µM; recombinant CYP2C9, luciferin-H conversion, luminescence; stronger effect = higher value; factor 1 = untreated enzyme, 0 = blocked; AID 1024; 96,000 compounds, 1.4% hits;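 active means activation factor of 2 or more for CYP2C9 at a 5 µM dose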
CD11b adhes enh: CD11b/CD18-fibrinogen binding enhancement | P05107+P11215 | K562 CD11b/CD18 adhesion to fibrinogen, ATPlite luminescence | activation, % at 10 µM | 93,000 compounds, 0.07% hits;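 active means 10 µM primary screen giving 50% or more activity, confirmed by 40% or more on retest at that dose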
CD11b adhes inh: inhibitors of human CD11b/CD18 binding to fibrinogen | 93,000 compounds, 0.54% hits | K562 CD11b/CD18 adhesion to fibrinogen, ATPlite luminescence; Mn2+ added to activate the integrin | inhibition, % at 10 µM | P05107+P11215;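 active means primary inhibition of 50% or more at 10 µM, then 40% or more on retest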
CYP2C19 act: activators of human cytochrome P450 2C19. recombinant CYP2C19, luciferin-H EGE luminescence; stronger effect = higher value; 0 = fully inhibited enzyme, 1 = untreated enzyme. P33261. 96,000 tested, under 10 active. AID 1025. activation factor at 5 µM;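 active means activation factor of at least 2 at 5 µM in the primary screen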
Large screens that a line does not name were inactive. This is a sample that favours compounds with a hit; in the whole collection about 28% have one here.

COC(=O)C1=C(C(=O)OC)SC2(S1)C(C(=O)OC)=C(C(=O)OC)SC1=C2c2cccc(C)c2NC1(C)C	CYP2C9 inh 88, CYP2C19 inhib 85
Cc1onc(-c2ccccc2Cl)c1C(=O)NCCN1Cc2ccccc2C1=O	CYP2C9 inh 59, CYP2C19 inhib 75
COc1cc2c(cc1OC)C(C)N(C(=O)c1cc3ccccc3o1)CC2 (stereo unspecified)	none (no result: CD11b adhes enh, CD11b adhes inh)
CC(C)(C)C(=O)Nc1nnc(SCC(=O)NCc2ccco2)s1	none (no result: CYP2C9 inh, CYP2C19 inhib, CYP2C9 activ, CYP2C19 act)
CCOC(=O)C1=C(O)C(Nc2nccs2)(C(F)(F)F)N=C1C (stereo unspecified)	none (no result: CD11b adhes enh, CD11b adhes inh)
O=C(c1ccccc1-c1nc(-c2ccc(Cl)cc2)no1)N1CCCC1	CYP2C9 inh 78
CCOc1ccc(C(=O)c2ccncc2)cc1	CYP2C9 inh 75, CYP2C19 inhib 87
Cc1cc(C)nc(N2CCC(C(=O)N3CCN(c4cc(Cl)ccc4C)CC3)CC2)n1	CYP2C9 inh 51.1
COc1ccc(-n2c(SCC(=O)NCc3ccco3)nc3c([nH]c4ccccc43)c2=O)cc1	none
O=C(N/N=C\c1ccccn1)C1COc2cc3ccccc3cc2O1 (stereo unspecified)	none (no result: CD11b adhes enh, CD11b adhes inh)
CC(C)C(=O)Nc1cccc(C(=O)Nc2nccs2)c1	CYP2C9 inh 86.0
Cc1ccc2[nH]c(=O)c(CN(CCCO)S(=O)(=O)c3cccc4nsnc34)cc2c1	CYP2C9 inh 88.5
COc1cccc(C(=O)NC2CC3CCCC(C2)N3CC(=O)Nc2ccc(N(C)C)cc2)c1 (stereo unspecified)	CYP2C9 inh 79 (no result: CD11b adhes enh, CD11b adhes inh)
COc1ccccc1C(CC(N)=O)c1ccco1 (stereo unspecified)	none (no result: CD11b adhes enh, CD11b adhes inh)
O=C(CSCC(=O)N1CCCCC1)Nc1nc(-c2cccs2)cs1	none
CCC1(C)Cc2c(sc3nc(NC)n(C)c(=O)c23)CO1 (stereo unspecified)	CYP2C19 inhib 55.8
O=C(c1ccccc1)c1nn(-c2ccc(Cl)cc2)c(=O)cc1C(F)(F)F	CYP2C9 inh 53, CYP2C19 inhib 75 (no result: CD11b adhes enh, CD11b adhes inh)
C=CCn1c(O)c(C2=c3ccccc3=NC2=O)s/c1=N/c1nccs1	CYP2C9 inh 61
Cc1ccc(C(=O)NCCc2ccncc2)cc1	CYP2C19 inhib 51 (no result: CD11b adhes enh, CD11b adhes inh)
O=C(CCCc1c[nH]c2ccccc12)NCc1ccc2c(c1)OCO2	CYP2C9 inh 51, CYP2C19 inhib 83
CCCC1C(C#N)=C(N)Oc2cc(C)n(C)c(=O)c21 (stereo unspecified)	none
Cn1c(SCC(=O)c2ccccc2)nnc1C1CC1	CYP2C19 inhib 50.0
CC(=O)Nc1ccc(C(=O)CSc2nnc3scc(-c4ccccc4)n23)cc1	CYP2C9 inh 58
COC(C(=O)Nc1ccc(S(=O)(=O)Nc2ccc(F)cc2)cc1)c1ccccc1 (stereo unspecified)	none (no result: CYP2C9 inh, CYP2C19 inhib, CYP2C9 activ, CYP2C19 act)
COc1ccc(O)c(-c2cc(-c3cccs3)[nH]n2)c1	CYP2C9 inh 74
CC1(C)CN(O)CCN1O	none (no result: CYP2C9 inh, CYP2C19 inhib, CYP2C9 activ, CYP2C19 act)
Clc1ccc(SCc2nc3ccccc3[nH]2)cc1	CYP2C9 inh 54, CYP2C19 inhib 100 (no result: CD11b adhes enh, CD11b adhes inh)
Nc1c(C(=O)NCCc2ccc(Cl)cc2)sc2ccc(S(=O)(=O)N3CCCCC3)cc12	none (no result: CYP2C9 inh, CYP2C19 inhib, CYP2C9 activ, CYP2C19 act)
O=C(NCc1ccc(OC(F)(F)F)cc1)C1CC(c2c(Cl)cccc2Cl)=NO1 (stereo unspecified)	CYP2C19 inhib 87.3
COc1ccc(NC(=O)c2cccnc2Cl)c(S(=O)(=O)N2CCOCC2)c1	none
CCOC(=O)CSc1nnc(-c2cccc(Cl)c2)n1CC	CYP2C19 inhib 52
Cc1ccc(CCc2nnc(SCC(=O)Nc3cccc(Cl)c3)n2-c2ccccc2)o1	none (no result: CYP2C9 inh, CYP2C19 inhib, CYP2C9 activ, CYP2C19 act)
O=C(NO)c1cc(OCC(F)(F)F)ccc1OCC(F)(F)F	none (no result: CD11b adhes enh, CD11b adhes inh)
COc1cc2c(C(=O)NCc3ccccn3)cn(CC(C)C)c(=O)c2cc1OC	none
CCOC(=O)c1nnn(-c2nonc2N)c1CN(CC)CC	none
COCCNC(=O)c1cccc(Nc2nc(-c3ccccc3)c3cc(Cl)ccc3n2)c1	none (no result: CYP2C9 inh, CYP2C19 inhib, CYP2C9 activ, CYP2C19 act)
CN(C)S(=O)(=O)c1cccc(C(=O)NCc2cccs2)c1	CYP2C9 inh 59.5, CYP2C19 inhib 51.0
Cc1cc(C)n2nc(NCc3cccc(Br)c3)nc2n1	CYP2C19 inhib 64.4
CCn1c(=O)c(=O)[nH]c2cc(C(=O)N3CCN(c4ccccc4F)CC3)ccc21	none
CCOC(=O)C1CCN(C(=O)Nc2ccc3nc(-c4ccco4)c(-c4ccco4)nc3c2)CC1	CYP2C9 inh 75, CYP2C19 inhib 71
Cc1ccc(-n2c(C)cc(/C=C3/C(=N)N4C(c5ccccc5)=CSC4=NC3=O)c2C)cc1	none (no result: CYP2C9 inh, CYP2C19 inhib, CYP2C9 activ, CYP2C19 act)
O=C(NCc1nc2ccccc2[nH]1)c1cccc(S(=O)(=O)N2CCCC2)c1	none
Cc1ccc(C(=O)COC(=O)c2ccccc2N2C(=O)C3C4CCC(C4)C3C2=O)cc1C (stereo unspecified)	none
C=CCn1c(SCC(=O)Nc2cccc3ccccc23)nnc1-c1cnccn1	CYP2C19 inhib 55.4 (no result: CD11b adhes enh, CD11b adhes inh)
CC(=O)Nc1ccc(C(=O)CSc2nc3ccccc3n2CC(=O)N2CCCC2)cc1	none
O=C(/C=C/c1ccccc1)NC(NC(=S)Nc1cc(Cl)ccc1Cl)C(Cl)(Cl)Cl (stereo unspecified)	CYP2C9 inh 86.9 (no result: CD11b adhes enh, CD11b adhes inh)
O=C(Nc1nccs1)c1ccccc1N=Cc1ccccc1	CYP2C9 inh 80, CYP2C19 inhib 93 (no result: CD11b adhes enh, CD11b adhes inh)
O=C1CC(c2cccc(Cl)c2)CC(O)=C1C=NCCCO (stereo unspecified)	CYP2C9 activ 2.7
CCOC(=O)c1sc(=S)n(-c2cccc(C(F)(F)F)c2)c1SC	CYP2C9 inh 61 (no result: CD11b adhes enh, CD11b adhes inh)
COC(=O)c1sc(Nc2ccccc2)nc1C	CYP2C19 inhib 58
CC(=O)Oc1ccc(-c2nc(-c3cccnc3)no2)cc1	CYP2C9 inh 86, CYP2C19 inhib 95
CCn1c(COc2ccccc2)nnc1SCC(=O)c1cccc([N+](=O)[O-])c1	none
O=C(COC(=O)C1(c2ccccc2)CC1)N1CCN(c2ccc(F)cc2)CC1	CYP2C19 inhib 77
COc1ccc(OCc2nc3c4cc(OC)c(OC)cc4nc(=S)n3[nH]2)cc1	none (no result: CYP2C9 inh, CYP2C19 inhib, CYP2C9 activ, CYP2C19 act)
CSc1nnc2n(Cc3ccccc3)c(=O)c3c4c(sc3n12)COC(C(C)C)C4 (stereo unspecified)	none
O=C(c1cc(F)c(F)cc1Cl)N1CCOCC1	none
COc1ccc(NC(=O)C2CCN(Cc3cnn(-c4ccccc4)c3-n3cccc3)CC2)cc1OC	none
CCNC(=O)c1ccc2c(c1)S(=O)(=O)c1ccccc1C2=O	none
Cc1cccc(CN2CCC(CNC(=O)CCNC(=O)Cn3ccc4ccccc4c3=O)CC2)c1	none
